From the supplement of paper PMC12632987

T1: USP38, Q8NB14
T1 chain: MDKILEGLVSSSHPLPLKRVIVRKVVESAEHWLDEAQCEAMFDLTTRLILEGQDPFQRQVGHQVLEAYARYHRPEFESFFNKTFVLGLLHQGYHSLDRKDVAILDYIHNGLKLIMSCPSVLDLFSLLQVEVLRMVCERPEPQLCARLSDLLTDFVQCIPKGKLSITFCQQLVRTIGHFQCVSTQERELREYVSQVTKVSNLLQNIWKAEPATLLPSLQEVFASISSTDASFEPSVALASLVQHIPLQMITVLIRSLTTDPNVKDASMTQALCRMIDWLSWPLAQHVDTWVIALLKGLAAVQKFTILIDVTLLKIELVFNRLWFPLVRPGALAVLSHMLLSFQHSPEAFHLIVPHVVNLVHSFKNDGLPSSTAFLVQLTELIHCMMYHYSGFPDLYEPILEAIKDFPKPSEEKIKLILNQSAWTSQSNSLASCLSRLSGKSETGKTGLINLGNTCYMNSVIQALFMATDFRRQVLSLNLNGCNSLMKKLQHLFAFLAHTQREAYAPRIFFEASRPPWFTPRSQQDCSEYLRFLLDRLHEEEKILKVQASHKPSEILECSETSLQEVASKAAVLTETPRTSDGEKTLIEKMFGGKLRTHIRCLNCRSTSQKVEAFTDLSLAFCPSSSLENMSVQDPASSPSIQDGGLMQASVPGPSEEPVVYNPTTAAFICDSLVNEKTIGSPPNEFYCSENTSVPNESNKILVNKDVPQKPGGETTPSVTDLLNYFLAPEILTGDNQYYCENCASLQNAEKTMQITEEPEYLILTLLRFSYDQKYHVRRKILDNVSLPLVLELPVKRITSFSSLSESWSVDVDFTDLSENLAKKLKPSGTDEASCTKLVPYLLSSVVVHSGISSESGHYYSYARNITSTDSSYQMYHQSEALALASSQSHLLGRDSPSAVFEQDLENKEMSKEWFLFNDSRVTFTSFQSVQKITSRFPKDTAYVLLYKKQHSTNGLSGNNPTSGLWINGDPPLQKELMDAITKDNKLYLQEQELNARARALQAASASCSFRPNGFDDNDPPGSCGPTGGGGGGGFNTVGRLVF


Biological target: T1, USP38, Q8NB14
Assay: median log2 fold change of GCK-ALFA target abundance (FLAG IP / Myc IP barcode read proportion) (log2 ratio); each designed protein is fused to an ALFA-tag nanobody in HEK293 cells to bring the named protein to FLAG-tagged glucokinase (GCK); Myc marks an untargeted standard; higher = target protein stabilised (more abundant)
Conditions: target protein: 3xFLAG-MCP-GCK-ALFA reporter; HEK293 landing pad (RPLP)
In short: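 Binders fused to an ALFA nanobody were recombined as a library into HEK293 landing-pad cells, which were induced with 2 μg mL^−1 doxycycline and then transfected to express a FLAG-tagged target and a Myc-tagged standard. After 48 h, circular RNA barcodes recovered by anti-FLAG and anti-Myc immunoprecipitation of lysates were reverse transcribed, amplified and sequenced. Each binder's target abundance is the median log2 ratio of FLAG to Myc barcode read proportions, from barcodes present at ≥10^−7 in both replicates, binders carrying ≥3 barcodes per replicate, a 10^−6 pseudocount and pooled replicates.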

Row | Binder | median log2 fold change
1 | usp_38_diff_out_1_153_20 (protein) SRLEELRKELEEILEEAKRLRDEIERLIAEGRMTRELVDRYADRLGELAARFREIRAELADDPEAYKELRPLLKETQAALDAAVDALERAGRLVFLREAE | -0.0906
2 | usp_38_diff_out_1_153_35 (protein) SELDKLKAELADITAKANALKKEIEAAIKAGTMTREKVDAAWDELGALAKRLAEIRSKAAENPELYPKLKADIDAANAALDAAIDALNEAATKVFLKEAE | 0.136
3 | usp_38_diff_out_1_162_37 (protein) RAEELLERLREHTERLRRLVEEAKRRLDTLSAEELRAMADELADAIAETDELIREARRLMVDLDPERREEARRAIEEARRAADEAVEVYEQLVLRSIELE | 0.216
4 | usp_38_diff_out_1_153_25 (protein) SELEELKKKVEEIKKEAEKLKKEAEELIKSGEATREKVEELADKLGKLSVELREIRSKAAESGEYYKELKPLFKEAEEALNEAVDALEKAAREVFLKEAE | -0.027
5 | usp_38_diff_out_1_153_27 (protein) SELEELKKKIEEITKEAEKLKKEAEKLIKDGTATREKVDELADKLGKLAVELREIRSKAAESGEYYKKLKPLFKKAEKALNEAVDALNKAATLVFEKEAE | 0.0209
6 | usp_38_diff_out_1_147_13 (protein) SAADEADREAEAEAREKLRRFAWESLEELEKNRDKLSLDRLTIGAGGLLVVALELGDEELLLRVAALLLEDPEVLARVRARLSPEERARLEAAVARVRAA | -1.17
7 | usp_38_diff_out_1_153_16 (protein) SELEKMKEELEKILEEAKKLKEEIEKLIKEGKMTREKVDKYADELAELAKRFRELRSKAAENPEYYKELKELFKETLKALNEAVDALTKAAEQVFLKEAE | -0.51
8 | usp_38_diff_out_1_153_21 (protein) SELEELKKELEEILEEAKKLKEEIEKLIKEGKMTLEKVDKLADELGRLSKRFREIRSKAAENPEYYEKLKELFKETEEELNKAVDALNEAGRLVFLKEAE | 0.358
9 | usp_38_diff_out_1_162_40 (protein) ELEEVLREAREAIERARELLERAKEALEEGRLEEAERLLDEAADELGRAARLLREARRLLRELPPEEREKYREELEKLERELRELIDEYTELAREVFLRR | -0.209
10 | usp_38_diff_out_1_153_36 (protein) SELDELKARLDAITAEANALKAEINAAIEAGTMTREQVDAAWDRLGALAKELAEIRAKAAEKPELYPQLKPAIDAATAALNAAIDALNEAARLVFLREAE | 0.22
11 | usp_38_diff_out_1_153_28 (protein) SKLEELKKRVEEITKEAKELKKEAEKLIKSGKATLEKVEELADKLGKLSVELREIRSEAAEDEEYYKELKPLFKEAEKALNEAVDALEKAGRLVFEKMAE | -0.31
12 | usp_38_diff_out_1_153_24 (protein) VKLEELKKRVEEITKRAKELKKEAEELLKSGNATREEVDRLADELGRLAVELRELRSIAAEDEEVYKALKPLFKEANEALDEAVDALNEAGRRVFLKEAE | 0.085
13 | usp_38_diff_out_1_147_15 (protein) SPADEADAEAEAEARERLREFARESLDELEANRDRLSLDRRVTQAGGLFTIAVELGDRELLLRVAALLLEDPEALAAVRARLSPEERAALEAAVAEVRAA | 0.0346
14 | usp_38_diff_out_1_153_18 (protein) SRLDELRARLERILAEARELKAEIKALIEAGTMTREKVEEYADRLAALAAEFREIRAEAAEDPAAYAALRPLFRETQAALDEAVDALEEAGRLVFEREAE | 0.0475
15 | usp_38_diff_out_1_162_42 (protein) KLEELLEQAKRALAEAEELLERAEEALAAGRLEEARRYLDRAWDALGRLAQLLREARRLLRELSPEEREKARKQLKELEARADELIDRLVELEREVFLRE | -0.0981
16 | usp_38_diff_out_1_101_9 (protein) MEAELAAAKAAFDAAAAALLKAAEDALAKIKAEGTPEQAAEMERHLAAIKSFIADSRKTLEEIAEQDKEAAIEFANAATTVLNILTAEVKEETARLLAKA | -0.957

Row | Binder | median log2 fold change
17 | usp_38_diff_out_1_153_29 (protein) SELEELKARVEKITKEAEALKKEAEKLIADGTATREKVDALADKLGALAVELREIKSKAAESGEYYKKLKPLFDKAEAALNEAVDALNRAATLVFEREAA | -0.161
18 | usp_38_diff_out_1_153_30 (protein) SELEELEKEIKKITEEAKKLKKEAEELIKSGKATREKVDKLADELGKLAVRLREIRSKAAESGDYYKKLKPLFKEAEKALNEAVDALEKAGRLVFEKEAE | -0.0674
19 | usp_38_diff_out_1_147_14 (protein) SAADEADAAAQAEIDERLRRFARESLDDFEANRDRYSPDRATVALGGLITTAIELGDRELLLRAAALLLKDPAVRAAVLARLDPAARAAFEEAEAEVRAA | 0.247
20 | usp_38_diff_out_1_153_31 (protein) SELEELRERIERLTREARELEREARELIESGEATREKVDELADRLGRLAVELRELRSKAAESGEYYKELKPLFEEAEEALNRAVDALNEAGRLVFEREAE | 0.15
21 | usp_38_diff_out_1_162_38 (protein) ELEELLKEAEEAIERARELLERAEEAFAAGDLETAERLLREAADELGRAAQLLREARRLLRELPPEEREKYRERLEELERELDELIDRYTALATEVFLAR | 0.219
22 | usp_38_diff_out_1_153_33 (protein) SKLEELKARVEALTAEAKALEKEAKALIESGKATREKVDALADRLGALAVELRELRSEAAESGEYYKELKPLFDEANAALDAAVDALEKLGRLVFEKEAE | 0.179
23 | usp_38_diff_out_1_153_23 (protein) MKEEELRKRLEEIKKKAEELKKEAEALLKSGNATREKVDALADKLGALAVELRELKALAAQDPEVYKALKPLFKETEKALNEAVDALNEAARQVFLKEAE | 0.0874
24 | usp_38_diff_out_1_162_43 (protein) DVEKVLEQAKELLEKAEKKIKEAEKALKEGKLEEAEKYLDEAWELLGQLAKLLREARRLRRELDPERQAEVTKKLKELNEKANKLIDKLTKLEEEVFLKK | -1.34
25 | usp_38_diff_out_1_153_34 (protein) SRLEELRKRVEEITKRAKELKKRAEELIESGEATLEKVDELADELGRLAVELREVRSEAAEDGDYYRELKPLFDEAEKALNEAVDALNEAGRLVFLKEAE | 0.122
26 | usp_38_diff_out_1_153_22 (protein) MKEEELEKKVEEIKKKAKELLKEAKKLLESGKATREEVDKLADELGKLAVELRELRSEAAEDEEVYKKLKEKFKEAEKALNEAVDALNEAARRVFLKEAE | 0.146
27 | usp_38_diff_out_1_153_32 (protein) SELEELKKKVEEITKKAKELKKEAEKLIADGTATLEKVDALADELGALAVELREIRSKAAESGDYYKKLKPLFDEANAALNEAVDALNRAGTLVFEREAE | -0.165
28 | usp_38_diff_out_1_153_19 (protein) SELEELKKELEKIKEEAKKLKEEIEKLIKEGKMTREKVDEYADKLGELAKRFREIRSKLAQNPEAYKELKELLKETEKELNEAVDALNEAGRLVFLKEAE | -0.00147
29 | usp_38_diff_out_1_162_39 (protein) RLEELLEEARRAIEEARRLLEEAERAFKAGDLEEARRLLDRAADALGRAAQLLREARRLMRDLPPEEREKVREELDRLEEELDRLIDRYTELATRVFLAE | 0.185
30 | usp_38_diff_out_1_153_17 (protein) SRLEELKKRLEEILEEAKRLKEEIERLIAEGTMTREKVDEYADRLGKLAVEFREIRAEAAEDPEIYKELKELFKETEKALNEAVDALERAGRLVFLREAE | -0.168
31 | usp_38_diff_out_1_162_41 (protein) DIEKVLEQAQKALEEAEKLLKEAEKALKEGDLEEAEKYIRKAWDKLGQLAQLLREARRLLRELSPEERKKYREQLDKLEAKADELIDRLVKLEKEVFLKK | -0.214
32 | usp_38_diff_out_1_153_26 (protein) SELEKLEKEIKKITEEAKKLKEEAEKLIEDGTATREKVDELADRLGKLAVELREIRSKAAESGDYYKKLKPLFEEAEKALNEAVDALNKAGTLVFEKEAE | 0.457
